Screening data deposited in PubChem by National Center for Advancing Translational Sciences (NCATS).
WRN helicase inh: inhibitors of human WRN helicase | Q14191 | WRN helicase unwinding, fluorescent forked duplex, kinetic | Potency, µM (top dose mostly 114 µM), for the others: top-dose activity change, negative = inhibition, usual class: inhibitors | 360,000 tested, 0.46% active; further: potency means the concentration at half of the fitted maximal effect; on the % scale 0 is the no-effect control and ±100 the full control effect; nearly all actives have a fitted effect of over 55% in size
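Kinetic red-fluorescence monitoring (525/598 nm) tracks WRN helicase activity after 100 nM fluorophore-quencher forked duplex and 2 mM ATP are added to 20 nM enzyme pretreated 15 min at room temperature with compound.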
Pol kappa inh-1: blocks human DNA polymerase kappa activity | Potency, µM (doses to about 107 µM), for the others: at the highest dose activity, negative = inhibition, usual class: inhibitors | purified Pol kappa, fluorescent DNA synthesis assay, 10 min | 400,000 tested, 0.53% active | Q9UBT6; further: potency means the concentration at half of the fitted maximal effect; on the % scale 0 is the no-effect control and ±100 the full control effect
Target sequence (Q9UBT6 whole entry, looked up): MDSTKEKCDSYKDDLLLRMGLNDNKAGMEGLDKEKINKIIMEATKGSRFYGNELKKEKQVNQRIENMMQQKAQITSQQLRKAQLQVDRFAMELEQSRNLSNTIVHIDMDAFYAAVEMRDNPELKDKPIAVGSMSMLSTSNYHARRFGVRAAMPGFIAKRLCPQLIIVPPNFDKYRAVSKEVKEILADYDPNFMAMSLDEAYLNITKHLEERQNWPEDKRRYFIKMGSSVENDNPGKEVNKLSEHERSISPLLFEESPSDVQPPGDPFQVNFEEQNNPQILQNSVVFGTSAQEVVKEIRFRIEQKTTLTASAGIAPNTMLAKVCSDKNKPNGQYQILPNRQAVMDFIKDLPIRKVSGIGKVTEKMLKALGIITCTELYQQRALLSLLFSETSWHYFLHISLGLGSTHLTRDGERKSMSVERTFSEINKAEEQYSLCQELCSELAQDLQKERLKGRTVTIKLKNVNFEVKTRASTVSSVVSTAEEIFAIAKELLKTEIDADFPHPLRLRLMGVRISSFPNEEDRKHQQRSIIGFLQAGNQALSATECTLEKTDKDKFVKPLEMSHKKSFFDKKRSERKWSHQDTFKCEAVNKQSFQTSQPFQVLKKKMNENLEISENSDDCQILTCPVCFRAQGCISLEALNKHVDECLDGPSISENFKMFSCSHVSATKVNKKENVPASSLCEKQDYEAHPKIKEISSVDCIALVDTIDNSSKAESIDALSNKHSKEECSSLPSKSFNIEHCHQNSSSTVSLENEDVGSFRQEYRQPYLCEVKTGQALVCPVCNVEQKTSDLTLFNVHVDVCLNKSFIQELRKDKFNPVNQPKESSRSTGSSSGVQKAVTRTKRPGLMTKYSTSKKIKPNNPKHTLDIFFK
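Inhibition of 10 nM Pol kappa is measured by a fluorescent read-out at 0 and 10 min following addition of 50 nM substrate (final), with a 15-min room-temperature compound preincubation.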
FEN1 inhibitor: human FEN1 inhibition; P39748; Recombinant FEN1 flap cleavage, fluorescence, 15 min; Potency, µM (highest dose often 114 µM), inactives show at the top dose activity change, negative = inhibition, usual class: inhibitors; 390,000 tested, 0.35% active; AID 588795; further: potency means the concentration at half of the fitted maximal effect; on the % scale 0 is the no-effect control and ±100 the full control effect; nearly all actives have a fitted effect of over 65% in size
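With each library titrated from low to high concentration, compounds met 10 nM FEN1 for 15 min at room temperature before 50 nM substrate was added; readings at 0 and 15 min fed four-parameter Hill curve fits.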
POLI inh: DNA polymerase iota (human) inhibition. Pol iota fluorescent replication assay, 10 min. Potency, µM (top dose mostly 115 µM), without a hit: at the top dose activity, negative = inhibition, most hits filed as inhibitors. 390,000 tested, 1% active; further: potency means the concentration at half of the fitted maximal effect
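Fluorescent replication assay read twice, at 0 min and 10 min after adding 50 nM (final) substrate. Enzyme (10 nM) and compounds were first incubated 15 min at room temperature; enzyme-free buffer wells were negative controls.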
POLB inh: blocks human DNA polymerase beta activity; Pol beta primer extension/strand displacement, fluorescence kinetic; 340,000 tested, 1.3% active; P06746; Potency, µM (titrated, usually from 114 µM), for the others: top-dose activity change, negative = inhibition, actives largely listed as inhibitors; further: potency means the concentration at half of the fitted maximal effect; on the % scale 0 is the no-effect control and ±100 the full control effect
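10 nM enzyme + cpd, 15 min RT; start with substrate 50 nM final; read 0 min and after 10 min RT. Corrected, normalized data; 4-parameter Hill curve fit.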
Pol eta inh-1: DNA polymerase eta (human) inhibition; Q9Y253; recombinant Pol eta, fluorescent DNA replication assay; Potency, µM (titrated, usually from 114 µM), for inactives: at the highest dose activity change, negative = inhibition, most hits filed as inhibitors; 390,000 tested, 1.2% active; further: potency means the concentration at half of the fitted maximal effect; on the % scale 0 is the no-effect control and ±100 the full control effect
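Pol eta at 10 nM preincubated with compounds 15 min at room temperature; reaction started with fluorescent substrate (50 nM final) and read kinetically at 0 and 10 min.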
GALK inh confirm: galactokinase (human) inhibition, confirmation. shares compounds with Pol eta inh-1. Potency, µM (highest dose often 115 µM), for inactives: at the top dose activity, negative = inhibition, hits mostly inhibitors. 150 tested, 70% active. AID 2015. purified GALK, Kinase-Glo ATP depletion luminescence
Redox cycling: counter-screen for GALK inhibitors: redox cycling H2O2 generation; AID 2035; Phenol red-HRP H2O2 redox cycling, absorbance 600 nm; 150 tested, 40% active; Potency, µM (top dose mostly 115 µM), without a hit: at the highest dose activity change, negative = H2O2 signal, actives largely listed as inhibitors; shares compounds with Pol eta inh-1
HEK293 viability: counter-screen for GALK inhibitors: HEK293 cell cytotoxicity; shares compounds with Pol eta inh-1; HEK-293 viability, ATP luminescence (CellTiter-Glo), 24/48 h; Potency, µM (series often up to 46.1 µM), without a hit: at the highest dose activity change, negative = cytotoxicity, hits mostly inhibitors; 170 tested, 10% active; further: potency means the concentration at half of the fitted maximal effect; on the % scale 0 is the no-effect control and ±100 the full control effect
Pol kappa inh-2: confirmation of human DNA polymerase kappa inhibitors; purified Pol-kappa, fluorescent strand-displacement substrate; Potency, µM, hits mostly inhibitors; 920 tested, 76% active; shares compounds with Pol eta inh-1; further: potency means the concentration at half of the fitted maximal effect
Pol eta inh-2: confirmation of human DNA polymerase eta inhibitors. shares compounds with Pol eta inh-1. Pol eta primer extension, TAMRA/BHQ fluorescence, 10 min. Potency, µM, actives largely listed as inhibitors. 2,600 tested, 64% active. AID 720502; further: potency means the concentration at half of the fitted maximal effect
* hit, by the source's call; ? = inconclusive; · = not tested or not shown; [ ] = dose if it differs, or a comment. This is a sample that favours compounds with a hit; in the whole collection about 2.4% have one here. The call rests on the fitted dose curve; in most records, active means well fitted curve in the direction sought with a large enough effect; inconclusive means small, poorly fitted or top-dose-only effect, or another doubt; inactive means no such curve, though single readings can be large; an effect the other way counts as inactive or inconclusive.

SMILES	WRN helicase inh	Pol kappa inh-1	FEN1 inhibitor	POLI inh	POLB inh	Pol eta inh-1	Pol eta inh-2	others
O=C(c1cccnc1)N1C2C=CC(C2)C1(C(F)(F)F)C(F)(F)F (configuration not stated)	?	-7.1%	-2.8%	?	39.8µM*	14.1µM*	?
CCCCC(=O)O[C@]1(C(=O)CO)[C@H](C)C[C@H]2[C@@H]3CCC4=CC(=O)C=C[C@]4(C)[C@@]3(F)[C@@H](O)C[C@@]21C	·	1.3%[19.4 µM]	·	·	·	·	·
CC1CCCC(NC(=O)COC(=O)c2ccccc2[N+](=O)[O-])C1C (configuration not stated)	-30.2%	-12.0%	-2.2%	61.3%	-2.5%	0.8%	·
COc1cc(Cl)ccc1OC1(C)CCN(Cc2ccc(-c3ccccn3)cc2)C1 (configuration not stated)	-5.6%	·	·	·	·	·	·
Cc1ccc(NC(=O)CSc2nc(-c3ccco3)nc3cc(=O)[nH]n23)c(Cl)c1	-9.0%[11.6 µM]	?	-21.1%	39.8µM*	50.1µM*	44.7µM*	47.8*
C[C@@H]1CN([C@@H](C)CO)C(=O)CCCn2nncc2CO[C@H]1CN(C)C(=O)C1CCCCC1	5.5%	·	·	·	·	-10.4%	·
CCSC[C@H](NC(=O)[C@H](C)NC(=O)[C@@H](N)Cc1ccc(O)cc1)C(=O)N[C@@H](CC(=O)O)C(=O)N[C@H](C(=O)N[C@@H](C)C(=O)N[C@H](C(=O)N[C@@H](CSCC)C(=O)N[C@H](C(=O)N[C@H](C(=O)N[C@@H](Cc1cnc[nH]1)C(=O)N[C@@H](CCCNC(=N)N)C(=O)N[C@@H](CC(C)C)C(=O)N[C@@H](C)C(=O)NCC(=O)N[C@@H](CC(C)C)C(=O)N[C@@H](CC(C)C)C(=O)N[C@@H](CO)C(=O)N[C@@H](CCCNC(=N)N)C(=O)N[C@@H](CO)C(=O)NCC(=O)NCC(=O)N[C@H](C(=O)N[C@H](C(=O)N[C@@H](CCCCN)C(=O)N[C@@H](CC(N)=O)C(=O)N[C@@H](CC(N)=O)C(=O)N[C@@H](Cc1ccccc1)C(=O)N[C@H](C(=O)N1CCC[C@H]1C(=O)N[C@H](C(=O)N[C@@H](CC(N)=O)C(=O)N[C@H](C(=O)NCC(=O)N[C@@H](CO)C(=O)N[C@@H](CCCCN)C(=O)N[C@@H](C)C(=O)N[C@@H](Cc1ccccc1)C(N)=O)C(C)C)[C@@H](C)O)C(C)C)C(C)C)C(C)C)[C@@H](C)O)C(C)C)[C@@H](C)O)[C@@H](C)O	·	18.5%[60.1 µM]	·	·	·	·	·
C/C=C/C=C/C(=O)N1CC2(CC(c3cccc(NC(=O)CCCCC)c3)=NO2)C[C@H]1C(N)=O (some centres not stated)	-11.4%	-12.2%	5.4%	?	13.9%	?	·
Cc1ccc2c(c1)c(=O)c1ccccc1n2CCCC(=O)Nc1ccc(Cl)cc1C	·	2.1%	-3.7%	-12.3%	?	89.1µM*	·	Pol kappa inh-2=?
O=C(O)c1ccc2c(c1)C(=O)N(c1cccc(C(=O)/C=C/c3ccccc3)c1)C2=O	?	-12.4%	?	?	48.2%	31.6µM*	60.1*
O=C(C[n+]1cccc2cccc(O)c21)c1ccc2ccccc2c1	·	-16.7%	-13.2%	54.1%	·	·	·
CCCCCC(=O)Nc1cccc(C2=NOC3(C2)C[C@H](C(N)=O)N(C(=O)c2ccccc2C(=O)c2ccccc2)C3)c1 (some centres not stated)	-9.2%	-10.8%	-12.2%	3.7%	-0.1%	-14.5%	·
COc1ccc(NC(=O)CCCn2cnc3ccccc3c2=O)c(OC)c1	7.2%	-5.5%	5.5%	-19.4%	24.3%	-14.5%	·
CCOc1ccc(/C=C/C(=O)Nc2sc3c(c2C(=O)OC)CCCC3)cc1	·	-9.5%	18.2%	9.5%	-2.6%	-3.6%	·
CC(C)Sc1ncc(Cl)c(C(=O)N(Cc2ccc(N(C)C)cc2)C2CCS(=O)(=O)C2)n1 (configuration not stated)	·	-22.4%	-16.1%	?	?	79.4µM*	?	Pol kappa inh-2=?
C[C@H](CO)N1C[C@H](C)[C@H](CN(C)Cc2ccncc2)OCc2ccccc2-c2c(n(C)c3ccccc23)C1=O	8.0%	·	·	·	·	-4.4%	·
Cc1ccc(OCc2nnc(SCC(=O)Nc3ccccc3C(C)C)o2)cc1	·	-11.1%[60.1 µM]	-3.0%	19.0%	-13.7%	-8.4%	·
COc1cc(/C=C2\C(=N)N3N=C(S(C)(=O)=O)SC3=NC2=O)ccc1OCCOc1ccc(C)cc1	-33.3%[11.6 µM]	3.4%[60.1 µM]	11.9%	?	-28.7%	?	?	Pol kappa inh-2=26.7*
O=C(CSc1nnc(CNC(=O)c2c(F)cccc2F)o1)c1ccc(Cl)cc1	-4.2%	·	·	·	·	-22.2%	·
O=C(O)C1C2C=CC3(O2)C1C(=O)N1c2ccccc2C2OCCC2C13 (configuration not stated)	-23.1%[57.1 µM]	-33.3%	-1.8%	?	39.8µM*	35.5µM*	?
Cc1ccc2ccccc2c1C(O)c1ncc(-c2ccccc2F)[nH]1 (configuration not stated)	-4.2%	·	·	·	·	·	·
Cc1ccccc1NC(=O)CSc1nc(O)cc(=O)n1C	-7.2%	-1.4%	-3.1%	-15.9%[58.9 µM]	2.3%	-18.3%	·
COC(=O)c1ccccc1NC1=C/C(=N\S(=O)(=O)c2ccc(C(=O)O)cc2)c2ccccc2C1=O	?	?	20µM*	1.12µM*	31.6µM*	14.1µM*	·	GALK inh confirm=?;Redox cycling=11.9µM*;HEK293 viability=?
COc1cc(OC)c(N(C)C(=O)c2sc3nc4n(c(=O)c3c2C)CCCCC4)cc1Cl	·	-9.1%	-13.8%	11.4%	21.5%	-11.7%	·
NC(=S)n1[nH]c(-c2ccc([N+](=O)[O-])cc2)c(N=Nc2ccccc2[N+](=O)[O-])c1=O	-21.1%[11.6 µM]	-3.4%	7.7%	?	15.8µM*	6.31µM*	·	Pol kappa inh-2=8.44*
Cc1ccc(NC(=O)c2ccc3nc[nH]c3c2)cc1C	-6.9%	-9.7%	7.4%	80.8%	6.7%	-3.3%	·
COC(=O)c1c(NC(=O)CCCC(=O)O)sc2c1CCC2	?	-30.8%	9.8%	-23.8%[58.9 µM]	0.6%	?	30.1*
CCS(=O)(=O)C1=NN2C(=N)/C(=C\c3ccc(OCCOc4cccc(OC)c4)c(OC)c3)C(=O)N=C2S1	-33.0%	-25.4%	-1.5%	?	50.1µM*	35.5µM*	?	Pol kappa inh-2=?
Cc1ccc(-c2nc3c(c(SCC(=O)N4CCOCC4)n2)Cc2c(CO)cnc(C)c2O3)cc1	-1.5%[11.6 µM]	-20.5%	-4.0%	79.4µM*	-29.7%	?	?
CCOc1ccc(S(=O)(=O)Nc2ccc3oc(C)c(C(=O)OCCOC)c3c2)cc1	·	-6.9%[60.1 µM]	2.1%	11.8%	-23.8%	-24.5%	·
